Assay results reported in PubChem BioAssay AID1159580 (chemical genetic matrix, 2015).
Screen size: about 5,500 compounds; about 2,000 (36%) were called active. Roughly 18% stayed inconclusive and do not appear here. Rule as the data show it: active = normalized growth mostly below about 0.91 (no sharp cut-off); inconclusive = no clear call, values can overlap the other calls; inactive = mostly above about 0.92. Some of the results follow.

Assay: chemical genetic growth profiling, strain panel (AID 1159580);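 also: tested at 20 µM; growth read once vehicle control cultures reached saturation at 30 °C; 1 = growth at the plate median or of vehicle wells; lower values mean less growth of the strain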
Settings: S. cerevisiae deletion strains, growth OD

Measured: normalized growth

CC(=O)c1ccc(O)c(CC=C(C)C)c1
active: locus YGL253W, strain hxk2, hits give low values 0.884 | locus YGR252W, strain gcn5, hits give low values 0.749 | locus YKR001C, strain vps1, hits give low values 0.808 | locus YLR221C, strain rsa3, hits give low values 0.905 | locus YNL248C, strain rpa49, hits give low values 0.871 | locus YOR270C, strain vph1, hits give low values 0.737
inactive: locus YAL021C, strain ccr4, hits give low values 1 | locus YAL026C, strain drs2, hits give low values 0.952 | locus YAL030W, strain snc1, hits give low values 0.972 | locus YBL061C, strain skt5, hits give low values 0.956 | locus YBR009C, strain hhf1, hits give low values 0.933 | locus YBR021W, strain FUR4, hits give low values 0.954 | locus YBR023C, strain chs3, hits give low values 0.964 | locus YBR171W, strain sec66, hits give low values 0.949 | locus YBR229C, strain ROT2, hits give low values 0.983 | locus YBR231C, strain swc5, hits give low values 0.929 | locus YBR279W, strain paf1, hits give low values 0.977 | locus YCL011C, strain gbp2, hits give low values 0.959 | locus YCL016C, strain dcc1, hits give low values 0.999 | locus YCL029C, strain bik1, hits give low values 0.967 | locus YCL061C, strain MRC1, hits give low values 0.965 | locus YCL069W, strain vba3, hits give low values 0.971 | locus YCR088W, strain abp1, hits give low values 0.968 | locus YDL005C, strain med2, hits give low values 0.952 | locus YDL035C, strain GPR1, hits give low values 0.956 | locus YDL040C, strain nat1, hits give low values 0.97 | locus YDL074C, strain BRE1, hits give low values 0.867 | locus YDL101C, strain DUN1, hits give low values 0.963 | locus YDL134C, strain PPH21, hits give low values 0.984 | locus YDL185W, strain tfp1, hits give low values 0.922 | locus YDL192W, strain arf1, hits give low values 0.942 | locus YDR001C, strain nth1, hits give low values 0.966 | locus YDR069C, strain doa4, hits give low values 0.951 | locus YDR101C, strain arx1, hits give low values 0.968 | locus YDR137W, strain rgp1, hits give low values 0.983 | locus YDR159W, strain sac3, hits give low values 0.896 | locus YDR162C, strain NBP2, hits give low values 0.963 | locus YDR195W, strain ref2 0.975 | locus YDR297W, strain sur2, hits give low values 0.933 | locus YDR318W, strain mcm21, hits give low values 0.958 | locus YDR334W, strain swr1, hits give low values 0.966 | locus YDR335W, strain msn5, hits give low values 0.994 | locus YDR388W, hits give low values 0.967 | locus YDR392W, strain spt3, hits give low values 0.929 | locus YDR502C, strain sam2, hits give low values 0.938 | locus YEL003W, strain gim4, hits give low values 0.928 | locus YEL037C, strain rad23, hits give low values 0.964 | locus YEL061C, strain CIN8 (second series), hits give low values 0.965 | locus YEL061C, strain CIN8, hits give low values 0.982 | locus YER015W, strain faa2, hits give low values 0.971 | locus YER016W, strain bim1, hits give low values 0.975 | locus YER110C, hits give low values 0.965 | locus YER111C, strain swi4, hits give low values 0.974 | locus YER155C, strain BEM2 (second series), hits give low values 0.958 | locus YER155C, strain BEM2, hits give low values 0.986 | locus YER167W, strain BCK2, hits give low values 0.904 | locus YFR010W, strain ubp6, hits give low values 0.952 | locus YGL078C, strain dbp3, hits give low values 0.961 | locus YGL086W, strain mad1, hits give low values 0.972 | locus YGL167C, strain pmr1, hits give low values 0.962 | locus YGL173C, strain kem1, hits give low values 0.949 | locus YGL227W, strain vid30, hits give low values 0.961 | locus YGL240W, strain doc1, hits give low values 0.894 | locus YGL248W, strain PDE1, hits give low values 0.961 | locus YGR078C, strain PAC10, hits give low values 0.936 | locus YGR135W, strain pre9, hits give low values 0.934 | locus YGR229C, strain SMI1, hits give low values 0.84 | locus YHR013C, strain ard1, hits give low values 0.991 | locus YHR027C, strain rpn1, hits give low values 0.971 | locus YHR030C, strain SLT2, hits give low values 0.976 | locus YHR079C, strain IRE1 (second series), hits give low values 0.959 | locus YHR094C, strain hxt1, hits give low values 0.967 | locus YHR129C, strain ARP1, hits give low values 0.967 | locus YHR142W, strain chs7, hits give low values 0.926 | locus YHR200W, strain rpn10, hits give low values 0.971 | locus YIL066C, strain RNR3, hits give low values 0.945 | locus YIL073C, strain SPO22, hits give low values 0.955 | locus YIR030C, strain dcg1, hits give low values 0.965 | locus YJL092W, strain hpr5, hits give low values 0.97 | locus YJL095W, strain BCK1 (second series), hits give low values 0.964 | locus YJL095W, strain BCK1, hits give low values 0.956 | locus YJL115W, strain asf1, hits give low values 0.975 | locus YJL129C, strain trk1, hits give low values 0.946 | locus YJL134W, strain LCB3, hits give low values 0.974 | locus YJL154C, strain vps35, hits give low values 0.966 | locus YJL164C, strain tpk1, hits give low values 0.973 | locus YJL166W, strain qcr8, hits give low values 0.936 | locus YJL168C, strain set2, hits give low values 0.99 | locus YJL187C, strain SWE1 (second series), hits give low values 0.953 | locus YJL187C, strain SWE1, hits give low values 0.961 | locus YJR043C, strain POL32, hits give low values 0.876 | locus YJR075W, strain HOC1, hits give low values 0.947 | locus YKL009W, strain mrt4, hits give low values 0.939 | locus YKL068W, hits give low values 0.957 | locus YKL085W, strain MDH1 (second series), hits give low values 0.951 | locus YKL085W, strain MDH1, hits give low values 0.951 | locus YKL160W, strain elf1, hits give low values 0.982 | locus YKR026C, strain gcn3, hits give low values 0.962 | locus YKR091W, strain srl3, hits give low values 0.969 | locus YLL001W, strain dnm1, hits give low values 0.945 | locus YLL026W, hits give low values 0.973 | locus YLL041C, strain sdh2, hits give low values 0.965 | locus YLR027C, strain aat2, hits give low values 0.951 | locus YLR039C, strain RIC1, hits give low values 0.688 | locus YLR058C, strain SHM2, hits give low values 0.977 | locus YLR102C, strain apc9, hits give low values 0.969 | locus YLR258W, strain gsy2, hits give low values 0.963 | locus YLR262C, strain YPT6 (second series), hits give low values 0.968 | locus YLR262C, strain YPT6, hits give low values 0.801 | locus YLR268W, strain sec22, hits give low values 0.959 | locus YLR320W, strain mms22, hits give low values 0.933 | locus YLR330W, strain CHS5, hits give low values 0.974 | locus YLR342W, strain FKS1 (second series), hits give low values 0.95 | locus YLR342W, strain FKS1, hits give low values 0.963 | locus YLR357W, strain rsc2, hits give low values 0.967 | locus YLR370C, strain arc18, hits give low values 0.965 | locus YLR371W, strain rom2, hits give low values 0.978 | locus YLR384C, strain iki3, hits give low values 0.961 | locus YLR418C, strain cdc73, hits give low values 0.872 | locus YML016C, strain PPZ1, hits give low values 0.982 | locus YML032C, strain rad52, hits give low values 0.967 | locus YML120C, strain ndi1, hits give low values 0.966 | locus YML124C, strain tub3, hits give low values 0.96 | locus YMR058W, strain fet3, hits give low values 0.963 | locus YMR078C, strain ctf18, hits give low values 0.951 | locus YMR125W, strain sto1, hits give low values 1 | locus YMR129W, hits give low values 0.969 | locus YMR205C, strain PFK2, hits give low values 0.981 | locus YMR223W, strain ubp8, hits give low values 0.932 | locus YMR231W, strain pep5, hits give low values 0.972 | locus YMR263W, strain SAP30, hits give low values 0.949 | locus YMR307W, strain GAS1, hits give low values 0.923 | locus YNL067W, strain RPL9B, hits give low values 0.953 | locus YNL071W, strain lat1, hits give low values 0.957 | locus YNL153C, strain GIM3, hits give low values 0.969 | locus YNL209W, strain ssb2, hits give low values 0.997 | locus YNL233W, strain BNI4, hits give low values 0.929 | locus YNL250W, strain rad50, hits give low values 0.967 | locus YNL271C, strain bni1, hits give low values 0.957 | locus YNL298W, strain CLA4, hits give low values 0.977 | locus YNL307C, strain MCK1, hits give low values 0.952 | locus YNL322C, strain KRE1 (second series), hits give low values 0.959 | locus YNR049C, strain mso1, hits give low values 0.968 | locus YNR052C, strain pop2, hits give low values 0.983 | locus YOL006C, strain TOP1, hits give low values 0.587 | locus YOL012C, strain htz1 1.06 | locus YOL147C, strain pex11, hits give low values 0.977 | locus YOR001W, strain rrp6, hits give low values 0.922 | locus YOR061W, strain CKA2, hits give low values 0.989 | locus YOR069W, strain VPS5, hits give low values 0.981 | locus YOR070C, strain gyp1, hits give low values 0.979 | locus YOR080W, strain dia2, hits give low values 0.951 | locus YOR083W, strain WHI5, hits give low values 0.979 | locus YOR106W, strain vam3, hits give low values 0.938 | locus YOR136W, strain idh2, hits give low values 0.972 | locus YOR144C, strain elg1, hits give low values 0.979 | locus YOR184W, strain ser1, hits give low values 0.96 | locus YOR265W, strain rbl2, hits give low values 0.964 | locus YOR290C, strain snf2, hits give low values 0.976 | locus YOR316C, strain cot1, hits give low values 0.969 | locus YPL051W, strain arl3, hits give low values 0.916 | locus YPL078C, strain atp4, hits give low values 0.959 | locus YPL106C, strain sse1, hits give low values 0.969 | locus YPL240C, strain hsp82, hits give low values 0.979 | locus YPR119W, strain clb2, hits give low values 0.961 | locus YPR141C, strain kar3, hits give low values 0.964 | locus YPR163C, strain tif3, hits give low values 0.948 | locus YPR167C, strain met16, hits give low values 0.969 | strain wtn01, hits give low values 0.957
